Assay [1] deals with Estrogen receptor (Homo sapiens) (UniProt P03372). Briefly: OT_ERa_GFPERaERE_0480: Odyssey Thera (OT) 8-hour HeLa Transcription Induction Assay for Estrogen Receptor (AID 2283381; active = hit-call score of the fitted dose curve at least 0.9, where 1 is the maximum; inactive = score below 0.9). In short, it runs like this:
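An 8 h HeLa transcription-induction format with a GFP reporter under ERE control, read by fluorescence microscopy; single endpoint fitted positively with DMSO as baseline.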

The target is the same in assay [2]. Briefly: OT_ERa_GFPERaERE_0120: Odyssey Thera (OT) 2-hour HeLa Transcription Induction Assay for Estrogen Receptor (AID 2283382). The essentials:
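Two-hour compound treatment of HeLa cells preceded microscopy imaging of an inducible fluorescent reporter. Image-based quantification gave one endpoint, analysed for signal increase relative to DMSO controls.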

Assay [3] addresses Bile acid receptor (Homo sapiens) (UniProt Q96RI1). Briefly: OT_FXR_FXRSRC1_0480: Odyssey Thera (OT) 8-hour HEK293T Protein-Complementation Assay for Farnesoid X receptor/SRC-1 Co-activator (AID 2283383). In short, it runs like this: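 Readings were taken 8 h after dosing HEK293T cells in a split-reporter complementation format pairing FXR with SRC-1. Increased fluorescence relative to DMSO-treated wells defined activity.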

The target of assay [4] is Retinoic acid receptor RXR-alpha (Homo sapiens) (UniProt P19793). In words: OT_NURR1_NURR1RXRa_0480: Odyssey Thera (OT) 8-hour HEK293T Protein Complementation Assay for Nurr1/retinoid X receptor (RXR) (AID 2283385). In short, it runs like this:
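Gain in fluorescent complementation signal over DMSO, measured 8 hours after chemical dosing of human kidney HEK293T cells, indicated enhanced Nurr1–RXRα association.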

Assay [5] shares this target. In words: OT_NURR1_NURR1RXRa_1440: Odyssey Thera (OT) 24-hour HEK293T Protein Complementation Assay for Nurr1/retinoid X receptor (RXR) (AID 2283386). The essentials:
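Cell-based binding reporter: HEK293T cells, 24 h exposure, fluorescence-detected fragment complementation, DMSO as baseline.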

Assay [6] concerns the target Peroxisome proliferator-activated receptor gamma (Homo sapiens) (UniProt P37231). Briefly: OT_PPARg_PPARgSRC1_0480: Odyssey Thera (OT) 8-hour Protein-Complementation Assay for Peroxisome Proliferator-activated Receptor Gamma / SRC-1 Co-activator (AID 2283387). The essentials:
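Read-out: 488 nm N/C fluorescence ratio from complemented Venus YFP fragments, ≥350 cells per image, gain-of-signal fitted against DMSO baseline. Fusions of PPARg/SRC-1 with IFP1/IFP2 expressed transiently in HEK293T; compounds applied 8 h.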

The target is the same in assay [7]. In words: OT_PPARg_PPARgSRC1_1440: Odyssey Thera (OT) 24-hour Protein-Complementation Assay for Peroxisome Proliferator-activated Receptor Gamma/ SRC-1 Co-activator (AID 2283388). The essentials:
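HEK293T transiently transfected with PPARg/SRC-1 split-Venus YFP fusions 48 h before dosing, then treated 24 h at 37C. Fixed cells imaged; nuclear/cytoplasmic 488 nm fluorescence ratio, gain of signal versus DMSO.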

Read-out in assay [8]: Tumor necrosis factor receptor superfamily member 6 (Homo sapiens) (UniProt P25445)
Briefly: LTEA_HepaRG_FAS: Life Technologies and Expression Analysis (LTEA) Assay for Fas cell surface death receptor (FAS) using HepaRG (AID 2283447; active = hit-call score of the fitted dose curve at least 0.9, where 1 is the maximum; inactive = score below 0.9). The following applies: mRNA level, 48 h; actives raise or lower the signal. The essentials:
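FAS transcript level was measured by TaqMan qRT-PCR against three housekeeping genes after 48 h chemical exposure. Cells were HepaRG, 0.5% DMSO vehicle, with a top concentration of 100 uM and half-log dilutions over eight points, in duplicate.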

Read-out in assay [9]: Fatty acid synthase (Homo sapiens) (UniProt P49327)
Briefly: LTEA_HepaRG_FASN: Life Technologies and Expression Analysis (LTEA) Assay for Fatty Acid Synthase (FASN) using HepaRG (AID 2283448; active = hit-call score of the fitted dose curve at least 0.9, where 1 is the maximum; inactive = score below 0.9;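 as to AC50: differentiated human HepaRG liver cells in serum-free induction medium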). The conditions noted are these: mRNA level, 48 h; actives raise or lower the signal. In short, it runs like this: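 In human HepaRG cultures, 48 h chemical exposure (up to 100 uM, 0.5% DMSO) preceded TaqMan qRT-PCR of FASN.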

Read-out in assay [10]: Cyclin D2 (CCND2), CCND2 (gene 894)
In words: LTEA_HepaRG_CCND2: Life Technologies and Expression Analysis (LTEA) Assay for Cyclin D2 (CCND2) using HepaRG (AID 2283449; active = hit-call score of the fitted dose curve at least 0.9, where 1 is the maximum; inactive = score below 0.9). The conditions noted are these: mRNA level, 48 h; actives raise or lower the signal. In short, it runs like this: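 CCND2 transcript levels, quantified by qRT-PCR and normalised to three housekeeping genes, were fitted bidirectionally against 0.5% DMSO. HepaRG cultures were dosed 48 h in duplicate with an 8-point half-log series up to 100 uM.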

In assay [11] the target is Bile acid receptor (Homo sapiens) (UniProt Q96RI1). Briefly: OT_FXR_FXRSRC1_1440: Odyssey Thera (OT) 24-hour HEK293T Protein-Complementation Assay for Farnesoid X receptor/SRC-1 Co-activator (AID 2283384). In short, it runs like this:
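Single endpoint, analysed for increased fluorescence against DMSO controls. HEK293T cells carrying FXR and SRC-1 linked to complementary reporter halves were exposed to chemicals for 24 h before reading.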

The nature of assay [12]: CEETOX_H295R_11DCORT: CeeTox H295R High-throughput Steroidogenesis Assay for 11-Deoxycortisol (11DCORT) (AID 2283432; active = hit-call score of the fitted dose curve at least 0.9, where 1 is the maximum; inactive = score below 0.9). The conditions noted are these: actives raise or lower the signal. The essentials: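 H295R cells; 10 uM forskolin prestim 48 h; compound in 0.1% DMSO 48 h; media extracted with MTBE; 11-deoxycortisol by LC-MS/MS, 7-point standard curve; gain/loss vs DMSO baseline; viability by MTT in same wells.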

Assay [13] can be described thus: CEETOX_H295R_OHPREG: CeeTox H295R High-throughput Steroidogenesis Assay for OH-Pregnenolone (OHPREG) (AID 2283434; active = hit-call score of the fitted dose curve at least 0.9, where 1 is the maximum; inactive = score below 0.9). The following applies: actives raise or lower the signal. The essentials:
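Secreted 17alpha-hydroxypregnenolone measured by HPLC-MS/MS after liquid-liquid extraction. Human adrenal H295R cells received 48 h forskolin (10 uM) stimulation before 48 h chemical exposure at 0.1% final DMSO; MTT viability in same wells; bidirectional fit against DMSO.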

The nature of assay [14]: CEETOX_H295R_OHPROG: CeeTox H295R High-throughput Steroidogenesis Assay for OH-Progesterone (OHPROG) (AID 2283435; active = hit-call score of the fitted dose curve at least 0.9, where 1 is the maximum; inactive = score below 0.9). The following applies: actives raise or lower the signal. The essentials:
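Human adrenocortical H295R cells, passage 10 or lower, were treated with chemical for 48 h after forskolin priming, and hormone output in the medium was quantified by LC-MS/MS.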

The nature of assay [15]: CEETOX_H295R_ANDR: CeeTox H295R High-throughput Steroidogenesis Assay for Androstenedione (ANDR) (AID 2283436; active = hit-call score of the fitted dose curve at least 0.9, where 1 is the maximum; inactive = score below 0.9). The following applies: actives raise or lower the signal. The essentials: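 Medium from 48 h chemical-treated H295R adrenal cells was extracted with MTBE and androstenedione measured by LC-MS/MS. Activity was fit in both directions relative to DMSO. Cytotoxic concentrations were re-tested after dilution until MTT viability reached ≥70%.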

A short description of assay [16]: CEETOX_H295R_CORTISOL: CeeTox H295R High-throughput Steroidogenesis Assay for Cortisol (AID 2283438; active = hit-call score of the fitted dose curve at least 0.9, where 1 is the maximum; inactive = score below 0.9;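 also: cortisol secreted into medium quantified by LC-MS/MS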). The conditions noted are these: actives raise or lower the signal. The essentials:
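Steroidogenesis in H295R, per modified OECD 456: 48 h forskolin (10 uM), then 48 h exposure, 0.1% DMSO. Cortisol by extraction and tandem MS; viability by MTT (570/650 nm); cytotoxic chemicals diluted and re-tested.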

A short description of assay [17]: CEETOX_H295R_DOC: CeeTox H295R High-throughput Steroidogenesis Assay for DOC (AID 2283439; active = hit-call score of the fitted dose curve at least 0.9, where 1 is the maximum; inactive = score below 0.9). The following applies: actives raise or lower the signal. The essentials: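 H295R, fsk 10 uM ×48 h pre, cmpd ×48 h (0.1% DMSO). Media → MTBE extr. → LC-MS/MS, DOC. Bidirectional fit vs DMSO; MTT viability same wells, re-test diluted if <70%.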
A short description of assay [18]: CEETOX_H295R_ESTRADIOL: CeeTox H295R High-throughput Steroidogenesis Assay for Estradiol (AID 2283440; active = hit-call score of the fitted dose curve at least 0.9, where 1 is the maximum; inactive = score below 0.9;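 also: estradiol secreted into medium quantified by LC-MS/MS after dansyl derivatisation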). The following applies: actives raise or lower the signal. In short, it runs like this: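 H295R cells pre-stimulated 48 h with 10 uM forskolin, then exposed 48 h to chemical in 0.1% DMSO. Medium estradiol quantified by MTBE extraction, dansyl derivatisation and HPLC-MS/MS; bidirectional fit versus DMSO; MTT viability required >/=70%.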

Assay [19] is described as follows: CEETOX_H295R_ESTRONE: CeeTox H295R High-throughput Steroidogenesis Assay for Estrone (AID 2283441; active = hit-call score of the fitted dose curve at least 0.9, where 1 is the maximum; inactive = score below 0.9;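 also: estrone secreted into medium measured by LC-MS/MS after dansyl derivatization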). The conditions noted are these: actives raise or lower the signal. In short, it runs like this: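 Forskolin-stimulated H295R cells are treated 48 h with chemical, and estrone in the medium is measured by LC-MS/MS. Activity is fitted in both directions relative to DMSO controls, with chemicals diluted until MTT viability reaches at least 70%.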

Assay [20] in a line: CEETOX_H295R_PROG: CeeTox H295R High-throughput Steroidogenesis Assay for Progesterone (PROG) (AID 2283442; active = hit-call score of the fitted dose curve at least 0.9, where 1 is the maximum; inactive = score below 0.9;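 also: human H295R adrenal cells primed with 10 µM forskolin before dosing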). The conditions noted are these: actives raise or lower the signal. The essentials:
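H295R adrenal cells prestimulated 48 h with 10 uM forskolin, then exposed 48 h to test chemical in 0.1% DMSO. Progesterone in medium quantified by HPLC-MS/MS after MTBE extraction; viability checked by MTT in same wells.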

“And” between values parts separate entries of the source, which are not always exact repeats. Identical values can stand only once. Records with an inconclusive call do not appear. Some structures have more than one record in an assay (separate samples or runs), and their calls can disagree. The source made the active and inactive calls. The calls were made as follows, unless noted: active = hit-call score of the fitted dose curve at least 0.9, where 1 is the maximum; inconclusive = response in the unintended direction; inactive = score below 0.9.

Chain of Estrogen receptor (Homo sapiens) (P03372 whole entry, looked up): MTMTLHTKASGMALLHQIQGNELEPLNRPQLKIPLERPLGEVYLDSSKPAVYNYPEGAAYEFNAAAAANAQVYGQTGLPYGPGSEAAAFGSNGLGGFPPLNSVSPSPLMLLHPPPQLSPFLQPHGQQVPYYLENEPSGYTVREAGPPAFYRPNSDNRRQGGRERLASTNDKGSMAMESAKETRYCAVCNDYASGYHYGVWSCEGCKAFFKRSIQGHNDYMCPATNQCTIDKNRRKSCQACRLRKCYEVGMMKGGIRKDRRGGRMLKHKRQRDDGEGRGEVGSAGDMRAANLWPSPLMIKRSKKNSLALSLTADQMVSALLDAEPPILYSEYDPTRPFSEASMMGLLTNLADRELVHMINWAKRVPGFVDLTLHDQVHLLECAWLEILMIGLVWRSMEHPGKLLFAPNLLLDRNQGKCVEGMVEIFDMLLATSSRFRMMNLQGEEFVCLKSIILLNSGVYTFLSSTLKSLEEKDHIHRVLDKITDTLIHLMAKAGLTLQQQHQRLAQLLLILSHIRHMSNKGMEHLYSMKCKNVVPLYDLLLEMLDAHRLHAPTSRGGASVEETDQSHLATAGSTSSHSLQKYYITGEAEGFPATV
Chain of Peroxisome proliferator-activated receptor gamma (Homo sapiens) (P37231 whole entry, looked up, the tested form may be a part): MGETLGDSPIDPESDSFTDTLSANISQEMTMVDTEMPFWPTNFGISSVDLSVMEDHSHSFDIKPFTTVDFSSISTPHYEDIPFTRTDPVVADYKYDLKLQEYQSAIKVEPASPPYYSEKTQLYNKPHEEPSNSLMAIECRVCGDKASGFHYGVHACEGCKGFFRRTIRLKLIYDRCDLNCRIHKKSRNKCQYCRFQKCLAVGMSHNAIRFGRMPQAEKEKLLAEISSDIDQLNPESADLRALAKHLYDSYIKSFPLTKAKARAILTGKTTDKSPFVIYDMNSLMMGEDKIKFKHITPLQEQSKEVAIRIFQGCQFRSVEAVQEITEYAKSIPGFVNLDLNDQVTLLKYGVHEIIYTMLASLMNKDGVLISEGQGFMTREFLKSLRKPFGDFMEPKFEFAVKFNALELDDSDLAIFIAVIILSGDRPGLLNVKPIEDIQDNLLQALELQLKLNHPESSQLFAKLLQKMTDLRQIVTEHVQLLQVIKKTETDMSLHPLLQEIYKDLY
Chain of Fatty acid synthase (Homo sapiens) (P49327 whole entry, looked up): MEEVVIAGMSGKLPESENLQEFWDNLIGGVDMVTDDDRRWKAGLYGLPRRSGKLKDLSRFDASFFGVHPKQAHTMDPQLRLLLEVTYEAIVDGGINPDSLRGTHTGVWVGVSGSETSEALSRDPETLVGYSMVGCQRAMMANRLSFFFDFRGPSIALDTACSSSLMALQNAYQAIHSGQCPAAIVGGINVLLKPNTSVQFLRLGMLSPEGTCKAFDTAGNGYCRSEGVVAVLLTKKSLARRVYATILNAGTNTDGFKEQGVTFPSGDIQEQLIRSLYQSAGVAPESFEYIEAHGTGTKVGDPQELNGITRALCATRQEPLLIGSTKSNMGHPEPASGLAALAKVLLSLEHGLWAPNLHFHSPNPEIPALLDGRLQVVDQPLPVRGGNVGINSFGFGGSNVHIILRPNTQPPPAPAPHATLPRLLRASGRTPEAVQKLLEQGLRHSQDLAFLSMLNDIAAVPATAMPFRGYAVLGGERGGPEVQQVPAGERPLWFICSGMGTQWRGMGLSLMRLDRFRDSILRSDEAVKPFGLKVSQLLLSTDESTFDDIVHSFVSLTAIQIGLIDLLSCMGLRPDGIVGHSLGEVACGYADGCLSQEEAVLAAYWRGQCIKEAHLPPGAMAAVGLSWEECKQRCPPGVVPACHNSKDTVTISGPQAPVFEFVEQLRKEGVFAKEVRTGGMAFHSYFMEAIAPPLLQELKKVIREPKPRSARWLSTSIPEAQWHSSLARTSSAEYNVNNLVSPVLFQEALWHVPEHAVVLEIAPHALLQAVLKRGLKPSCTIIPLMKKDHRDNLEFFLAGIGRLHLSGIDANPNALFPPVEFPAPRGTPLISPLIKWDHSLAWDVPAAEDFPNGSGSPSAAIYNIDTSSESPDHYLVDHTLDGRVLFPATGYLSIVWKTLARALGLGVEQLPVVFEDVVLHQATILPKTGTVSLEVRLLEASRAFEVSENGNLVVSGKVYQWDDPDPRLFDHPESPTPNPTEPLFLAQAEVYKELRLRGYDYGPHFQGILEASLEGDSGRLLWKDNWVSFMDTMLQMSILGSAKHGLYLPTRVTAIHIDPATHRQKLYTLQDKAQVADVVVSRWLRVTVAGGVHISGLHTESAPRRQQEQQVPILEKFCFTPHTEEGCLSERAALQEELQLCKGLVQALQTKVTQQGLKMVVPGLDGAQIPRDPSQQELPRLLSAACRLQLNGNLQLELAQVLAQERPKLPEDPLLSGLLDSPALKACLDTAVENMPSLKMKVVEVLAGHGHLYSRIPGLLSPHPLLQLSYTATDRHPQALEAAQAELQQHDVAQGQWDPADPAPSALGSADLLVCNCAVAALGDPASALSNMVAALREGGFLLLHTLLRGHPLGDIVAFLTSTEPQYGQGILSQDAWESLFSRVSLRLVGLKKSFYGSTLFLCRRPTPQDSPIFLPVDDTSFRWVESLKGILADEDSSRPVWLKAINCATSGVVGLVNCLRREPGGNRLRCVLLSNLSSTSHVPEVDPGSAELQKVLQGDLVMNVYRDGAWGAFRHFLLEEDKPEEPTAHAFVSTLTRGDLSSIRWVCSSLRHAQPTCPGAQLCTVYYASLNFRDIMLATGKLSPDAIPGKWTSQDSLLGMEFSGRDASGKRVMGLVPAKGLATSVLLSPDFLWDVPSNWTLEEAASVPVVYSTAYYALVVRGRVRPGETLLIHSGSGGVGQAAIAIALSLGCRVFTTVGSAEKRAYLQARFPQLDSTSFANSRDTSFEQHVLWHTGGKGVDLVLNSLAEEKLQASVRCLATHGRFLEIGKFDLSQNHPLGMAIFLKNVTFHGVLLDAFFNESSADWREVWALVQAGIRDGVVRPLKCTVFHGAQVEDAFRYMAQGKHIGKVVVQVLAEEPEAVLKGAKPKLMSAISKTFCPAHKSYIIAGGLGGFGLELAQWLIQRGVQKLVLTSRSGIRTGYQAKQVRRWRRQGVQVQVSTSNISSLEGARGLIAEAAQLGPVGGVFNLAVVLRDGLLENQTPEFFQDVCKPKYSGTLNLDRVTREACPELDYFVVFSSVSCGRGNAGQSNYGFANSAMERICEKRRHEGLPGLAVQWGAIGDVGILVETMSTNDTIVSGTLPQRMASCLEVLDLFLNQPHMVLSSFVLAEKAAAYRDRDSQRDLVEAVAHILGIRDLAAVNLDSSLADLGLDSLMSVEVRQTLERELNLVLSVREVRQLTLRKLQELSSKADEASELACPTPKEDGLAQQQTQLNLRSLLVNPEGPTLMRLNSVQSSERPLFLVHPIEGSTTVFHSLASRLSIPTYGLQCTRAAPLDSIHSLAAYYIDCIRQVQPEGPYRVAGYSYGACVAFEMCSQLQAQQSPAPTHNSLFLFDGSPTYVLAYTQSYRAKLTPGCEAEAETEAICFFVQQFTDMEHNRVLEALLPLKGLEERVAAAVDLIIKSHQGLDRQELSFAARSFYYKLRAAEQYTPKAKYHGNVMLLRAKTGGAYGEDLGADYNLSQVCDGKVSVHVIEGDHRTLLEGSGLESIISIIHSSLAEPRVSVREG
Chain of Retinoic acid receptor RXR-alpha (Homo sapiens) (P19793 whole entry, looked up): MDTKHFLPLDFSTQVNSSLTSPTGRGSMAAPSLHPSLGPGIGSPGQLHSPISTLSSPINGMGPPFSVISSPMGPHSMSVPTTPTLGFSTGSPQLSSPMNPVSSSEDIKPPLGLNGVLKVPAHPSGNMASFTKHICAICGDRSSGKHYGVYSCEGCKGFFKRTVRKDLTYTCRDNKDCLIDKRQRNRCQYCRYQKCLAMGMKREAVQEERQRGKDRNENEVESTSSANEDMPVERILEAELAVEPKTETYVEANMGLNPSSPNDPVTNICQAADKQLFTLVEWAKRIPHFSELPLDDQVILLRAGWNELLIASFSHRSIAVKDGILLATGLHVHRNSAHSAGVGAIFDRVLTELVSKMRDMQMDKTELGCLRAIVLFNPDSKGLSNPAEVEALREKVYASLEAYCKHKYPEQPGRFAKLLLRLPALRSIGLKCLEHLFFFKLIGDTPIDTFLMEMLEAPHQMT
Chain of Bile acid receptor (Homo sapiens) (Q96RI1 whole entry, looked up): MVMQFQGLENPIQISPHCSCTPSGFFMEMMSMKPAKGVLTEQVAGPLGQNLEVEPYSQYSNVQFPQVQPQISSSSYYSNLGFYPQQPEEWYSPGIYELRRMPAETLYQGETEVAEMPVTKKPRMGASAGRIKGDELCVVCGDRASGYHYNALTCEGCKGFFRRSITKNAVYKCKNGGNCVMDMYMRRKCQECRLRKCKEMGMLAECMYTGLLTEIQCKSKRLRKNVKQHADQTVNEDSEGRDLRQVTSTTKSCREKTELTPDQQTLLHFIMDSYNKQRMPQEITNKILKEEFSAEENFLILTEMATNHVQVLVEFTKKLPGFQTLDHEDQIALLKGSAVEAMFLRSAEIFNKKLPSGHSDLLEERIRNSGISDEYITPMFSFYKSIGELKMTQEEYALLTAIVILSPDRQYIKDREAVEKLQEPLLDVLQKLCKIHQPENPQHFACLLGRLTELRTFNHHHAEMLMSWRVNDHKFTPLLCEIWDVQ

`CC(C)c1cccc(C(C)C)c1`: the call in [1], in assay [2], in [3], in assay [4], in [5] and in assay [6] was inactive. Further, the call in assay [7], in [8], in assay [9] and in assay [10] was inactive.

Turning to `O=C(NS(=O)(=O)/C=C/c1cccs1)c1ccc(F)cc1Br`, the result in [1], in assay [2], in [3], in assay [6], in [8] and in [9] was inactive. Also, the half-maximal activity concentration (AC50) (as a rule, the midpoint of the concentration-response curve, whichever way the signal moves) in assay [11] is 1.72 µM (active); in assay [4], 29.6 µM (active); in [5] it was 17.3 µM (active); in [7], 51.2 µM (active).

`CSc1ccc(Oc2ccc(S(N)(=O)=O)cc2CN(C)C)cc1C`: the molecule was called inactive in [1], in assay [2], in assay [3], in assay [4], in [6] and in assay [7]. The outcome in assay [8] and in [10] was inactive. Besides, the concentration at half-maximal activity (AC50) in assay [11] was 26.5 µM (active); in assay [4], 50 µM (active); in [5] it was 57.5 µM (active) and 19 µM (active); in assay [9], 83.1 µM (active).

For `CCCCCCCCCCCCCCOS(=O)(=O)O`, the values for the AC50 in assay [1] and in assay [4] were 92.3 µM (active) and 79.4 µM (active), respectively. Also, the molecule was classed as inactive in [2], in assay [4], in assay [5], in [6], in assay [7] and in assay [8]. The outcome in assay [9] and in assay [10] was inactive.

With `O=C(N[C@@H](c1ccccc1)[C@@H]1CCCCN1)c1cccc(C(F)(F)F)c1Cl`, the outcome in assay [1], in [2], in assay [6], in assay [7], in [8] and in [10] was inactive. In addition, the AC50 in [3] is 31.6 µM (active); in assay [11] it was 11.4 µM (active); in assay [9] it was 85 µM (active).

As to `CN(C)CCCN(C)CCCN(C)C`, the molecule was classed as inactive in assay [1], in assay [2], in [11], in [4], in assay [5] and in assay [6]. The call in assay [7], in assay [8] and in assay [9] was inactive.

`NC1CCCCC1`: the molecule was called inactive in assay [1], in assay [2], in assay [4], in [5], in [6] and in [7]. Moreover, the molecule was classed as inactive in assay [8], in assay [9] and in [10].

Take `CC1(C)C(=O)NC(=O)N1CO`: the call in assay [1], in assay [2], in [4], in [6], in assay [7] and in [8] was inactive. In addition, the call in assay [9] and in assay [10] was inactive.

`CC1=C(C)S(=O)(=O)CCS1(=O)=O`: the molecule was classed as inactive in [1], in [2], in assay [4], in [6], in assay [7] and in assay [12]. Further, the outcome in [13], in assay [14], in [15], in assay [16], in [17] and in [18] was inactive. Moreover, the outcome in assay [19] and in assay [10] was inactive. The results for the AC50 in assay [20], in assay [8] and in assay [9] were 1.03 µM (active), 76.8 µM (active) and 81.6 µM (active), respectively.

Consider `OCC(CO)n1cnc(-c2ccc(F)cc2)c1-c1ccnc(Oc2ccccc2)n1`, for which the call in [1], in assay [2], in assay [4], in [5], in assay [6] and in [7] was inactive. Further, the result in assay [8], in assay [9] and in [10] was inactive.
